# ELG1 DNA repair = inhibitors of ELG1-dependent DNA repair in HEK293T cells | HEK293T ELG1-luciferase reporter, luminescence, 16 h; DNA damage induced by 5-fluorouridine | Potency, µM (series often up to 46.1 µM), inactives show at the highest dose activity change, negative = inhibition, most hits filed as inhibitors | 2.3% of 330,000 active | AID 504467; further: on the % scale 0 is the no-effect control and ±100 the full control effect; nearly all actives have a fitted effect of over 55% in size
#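 Reporter activity after DNA damage by 5-fluorouridine is monitored. Compound-treated cells incubate 16 hr at 37 °C, then ONE-Glo is added for 30 min before luminescence reading.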
# ELG1 genotox = genotoxicity induction in ELG1-luciferase HEK293T cells | Potency, µM (titrated, usually from 46 µM), for inactives: at the top dose activity change, positive = activation, most hits filed as activators | HEK293T ELG1-luciferase reporter, luminescence, 16 h | 1.3% of 330,000 active; further: % of control where 0% means no effect; nearly all actives have a fitted effect of over 60% in size
#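 Reporter readout depends on ELG1 protein level, which increases with genetic stress. After 16 hr compound exposure at 37 °C, luciferase activity was quantified using ONE-Glo.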
# Rab9 promoter act = activators of Rab9 promoter; Huh7 Rab9 promoter-luciferase reporter, luminescence, 24 h; 2.8% of 320,000 active; AID 485297; Potency, µM (doses to about 9.22 µM), for inactives: at the top dose activation, negative = inhibition, usual class: activators; further: % of control where 0% means no effect; nearly all actives have a fitted effect of over 60% in size
#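 Quantitative HTS format; Huh7 Rab9-luciferase reporter cells (1500/well) receive compound 2 h post-plating, incubate 24 h at 37 °C, then get luciferase reagent for 10 min before luminescence reading.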
# SMN2 splice enh = increases expression of the SMN2 splice variant; HEK293 SMN2-luciferase splicing reporter, luminescence, 30-36 h; AID 1458; Potency, µM (series often up to 46.1 µM), for inactives: top-dose activity change, positive = activation, hits mostly activators; 2.8% of 210,000 active; further: % of control where 0% means no effect; nearly all actives have a fitted effect of over 55% in size
#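 HEK293 cells carry an SMN2 […]–luciferase reporter in which exon 7 inclusion puts luciferase in frame. Cells were plated 10-12 h before compound addition, then incubated 30-36 h at 37C. ONE-Glo luminescence was read; sodium butyrate at 4.5 mM final served as control.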
# FLuc counter = inhibits or activates purified firefly luciferase, miR-21 counter-screen | purified FLuc, Km substrates, luminescence inhibition | Potency, µM (highest dose often 57.5 µM), without a hit: top-dose activity change, negative = inhibition, actives largely listed as inhibitors | 6.9% of 360,000 active | AID 588342 | P08659;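 further: plate controls were vehicle for no effect and reference inhibitor for full effect; nearly all actives have a fitted effect of over 55% in size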
# Target sequence (P08659 whole entry, looked up): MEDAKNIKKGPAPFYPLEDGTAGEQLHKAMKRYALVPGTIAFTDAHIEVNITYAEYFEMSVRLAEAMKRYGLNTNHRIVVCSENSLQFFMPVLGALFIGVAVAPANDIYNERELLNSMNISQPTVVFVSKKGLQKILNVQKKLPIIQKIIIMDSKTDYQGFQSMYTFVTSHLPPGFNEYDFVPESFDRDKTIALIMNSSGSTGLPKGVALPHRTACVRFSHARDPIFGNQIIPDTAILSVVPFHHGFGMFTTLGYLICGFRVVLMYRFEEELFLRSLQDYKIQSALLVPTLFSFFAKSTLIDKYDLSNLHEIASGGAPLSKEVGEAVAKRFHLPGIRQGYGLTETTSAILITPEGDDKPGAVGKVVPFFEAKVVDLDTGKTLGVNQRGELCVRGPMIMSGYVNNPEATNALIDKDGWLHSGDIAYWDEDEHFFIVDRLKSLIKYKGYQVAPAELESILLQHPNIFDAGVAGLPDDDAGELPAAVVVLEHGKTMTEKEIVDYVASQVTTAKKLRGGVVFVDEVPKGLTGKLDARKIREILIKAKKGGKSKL
#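 Purified P. pyralis luciferase (10nM final) with 10uM D-luciferin and 10uM ATP (Km levels) in 50mM Tris acetate pH 7.5, 10mM Mg acetate, 0.01% Tween-20, 0.05% BSA; qHTS 6-point titration, ~60 µM downward; luminescence read.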
# NPC1 prom act = activators of NPC1 promoter; Huh7 NPC1 promoter luciferase reporter, 24 h; Potency, µM (top dose mostly 9.22 µM), inactives show at the top dose activation, usual class: activators; 2.4% of 320,000 active; further: % of control where 0% means no effect; nearly all actives have a fitted effect of over 60% in size
#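 Luminescence from an NPC1 promoter-driven luciferase reporter in stably transfected Huh7 cells was measured after 24 h compound treatment at 37 °C, followed by 10 min ambient incubation with luciferase detection reagent.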
# An asterisk follows results filed as active; ? = inconclusive; nt = not tested or not shown; [ ] = dose if it differs, or a comment. Sampled rows, rich in hits. Any-hit rate of the full collection: about 9.4%. The call rests on the fitted dose curve; in most records, active means well fitted curve in the direction sought with a large enough effect; inconclusive means small, poorly fitted or top-dose-only effect, or another doubt; inactive means no such curve, though single readings can be large; an effect the other way counts as inactive or inconclusive. Potency means the concentration at half of the fitted maximal effect.
SMILES,ELG1 DNA repair,ELG1 genotox,Rab9 promoter act,SMN2 splice enh,FLuc counter,NPC1 prom act
O=C(Nc1ccc2c(c1)OCCO2)c1ccc(Br)s1,?,1.5µM*,1.6µM*,1.1µM*,0.67µM*,3.5µM*
Cc1ccsc1C(=O)Nc1ccccc1N1CCOCC1,-1%,-2%,-6%,6%,19µM*,6%
Cn1cnnc1SCC(=O)Nc1ccc2nc(SCc3ccccc3F)sc2c1,?,?,1.6µM*,?,6.7µM*,2.8µM*
Nc1c(-c2cccc([N+](=O)[O-])c2)nc2ccccn12,?,?,3.2µM*,?,17µM*,?
Cc1nc(N)nc(N/N=C/c2c(F)cccc2Cl)n1,?,8%,-2%,nt,?,7%
O=C(Cn1cnc2ccccc2c1=O)OCC(=O)c1ccc2c(c1)OCCO2,14%,0%,-8%,-5%,21µM*,0%
CCN(C(=O)c1cccn(Cc2cccc(Cl)c2)c1=O)c1ccccc1,nt,nt,nt,nt,3%,nt
Cc1cc(Br)ccc1NC(=O)C1(S(=O)(=O)c2ccc(Cl)cc2)CC1,nt,nt,nt,-9%,0%,nt
Cc1ccc(NC(=O)C(=O)c2ccc(C)cc2)cc1,?,4.6µM*,2.8µM*,nt,1.9µM*,0.63µM*
COc1cc(/C=C2\SC(=Nc3ccccc3OC)NC2=O)ccc1O,?,0%,0%,nt,?,-24%
Cc1nn2c(NCc3ccccn3)c3c(nc2c1-c1ccccc1)CCC3,10µM*,-16%,-30%,nt,-10%,-39%
CN(C)c1ccc(-c2nc3ccccn3c2/N=C/c2ccc(Br)cc2)cc1,?,?,?,3.2µM*,0.6µM*,?
O=C(COc1ccccc1)Nc1ccc2c(c1)nc1n2CCSC1,?,?,4µM*,10%,21µM*,?
NC(=O)N/N=C/c1cn(-c2ccccc2)nc1-c1cccs1,?,?,?,18µM*,2.1µM*,?
CCCSC1=NC2(CCN(C(=O)NC3CCCCC3)CC2)N=C1c1ccc(OC)cc1,nt,nt,nt,nt,-4%,nt
COc1ccc(C(=O)CN2Cc3ccccc3C2=N)cc1,?,2.6µM*,2.5µM*,nt,11µM*,4µM*
Cc1cc(C)c(S(=O)(=O)/N=C2/C=C(Sc3ncn[nH]3)C(=O)c3ccccc32)cc1C,21µM*,-15%,-4%,-83%,?,-8%
O=C(Nc1cc2c(cc1C(=O)O)OCCCO2)c1ccc(C(F)(F)F)cc1,?,18µM*,2.8µM*,nt,13µM*,4µM*
Cc1cc(=O)oc2cc(OCC(=O)N3CCN(C(=O)C4COc5ccccc5O4)CC3)c(Cl)cc12 (stereo not given),?,-5%,-3%,nt,-2%,-2%
O=C(CSc1nc2ccccc2s1)Nc1ccc2c(c1)oc1ccccc12,?,8%,24%,11µM*,-2%,17%
Cc1cccc(NC(=O)Nc2cc(C)cc(C)n2)c1,?,?,1.3µM*,5µM*,1.5µM*,2.2µM*
Cc1cccc(C(=O)Nc2sc3c(c2C(=O)N2CCCCC2)CCC(C)C3)c1 (stereo not given),nt,nt,nt,-11%,?,nt
CCOC(=O)Cc1ccc(NC(=O)n2ncc3cc(Cl)ccc32)cc1,nt,nt,nt,nt,-12%,nt
Cc1ccc(OCC(=O)N/N=C\c2c(C)[nH]n(-c3ccccc3)c2=O)c([N+](=O)[O-])c1,?,7%,-7%,-75%,?,-4%
Cc1ccc(C(=O)NCC(=O)OCc2c(F)cccc2Cl)cc1,?,13%,0%,nt,12µM*,2%
SMILES,ELG1 DNA repair,ELG1 genotox,Rab9 promoter act,SMN2 splice enh,FLuc counter,NPC1 prom act
CC(C)Cc1nnc(NC(=O)c2ccc(N3CCCC3=O)cc2)s1,12%,0%,-4%,nt,-8%,0%
Fc1ccccc1OCCSc1nnnn1-c1ccccc1,?,10µM*,?,3.2µM*,3µM*,2.5µM*
CN1c2ccccc2Oc2nnc(N3CCN(Cc4ccccc4)CC3)cc21,?,4%,?,nt,19µM*,23%
O=C1/C(=C/c2cccnc2)Sc2ccccc21,24%,5%,-4%,-2%,9.5µM*,-2%
CC(=O)c1c(C)nc(Nc2nc3ccccc3s2)nc1C,?,?,?,nt,0.76µM*,?
Cc1ccc(C(=O)NCC(=O)NC23CC4CC(CC(C4)C2)C3)cc1,?,16µM*,?,nt,-19%,26%
O=C(CCNC(=O)c1ccc(Br)cc1)NCc1ccccc1F,3%,0%,-2%,nt,0%,0%
C=CCn1c(COc2ccccc2)nnc1SCC(=O)Nc1ccc2c(c1)OCCO2,-9%,4%,3%,-2%,-8%,-6%
CC(C)(C)n1ncc2c(=O)n(Cc3cccc(Cl)c3Cl)cnc21,nt,nt,nt,nt,-12%,nt
CC1CCC(C(C)C)C(=O)/C1=C/c1ccc(N)cc1 (stereo not given),?,?,1.6µM*,nt,11µM*,1.6µM*
N#Cc1cccc(NC(=O)Nc2cccs2)c1,-12%,-1%,15%,-18%,15µM*,19%
CCn1c(CCc2ccccc2)nc2ccccc21,?,4%,15%,nt,17µM*,15%
Cc1ccn2c(C(=O)c3ccc(Cl)cc3)cnc2c1,?,1.2µM*,1.4µM*,22%,2.1µM*,3.5µM*
COc1ccc(NC(=O)Cn2ccn(-c3ccc(F)c(F)c3)c(=O)c2=O)cc1Cl,nt,nt,nt,nt,3%,nt
CC1CCC(=O)N(CCSc2ccccc2)CC1 (stereo not given),?,?,0.89µM*,nt,5.4µM*,1.1µM*
COC(=O)c1cc(-c2ccccc2)on1,1%,2%,1%,8%,17µM*,-21%
CC(C)(CC(=O)OCC(=O)Nc1ccc(F)c(Cl)c1)CC1=NS(=O)(=O)c2ccccc2N1,nt,nt,nt,nt,-14%,nt
CC(=O)c1ccccc1OCC(O)Cn1c(CO)nc2ccccc21 (stereo not given),nt,nt,nt,6%,24µM*,nt
Cc1cc(N2CCOCC2)nc2ccc(NC(=O)CCC(=O)N3CCCCC3)cc12,?,?,4µM*,8.9µM*,?,?
O=C(c1cnn(-c2ccccc2)c1)c1cc(F)ccc1O,?,?,?,nt,13µM*,?
CCS(=O)(=O)N1CCc2cc(C(=O)N3CCN(c4ccc(OC)cc4)CC3)ccc21,nt,nt,nt,nt,-10%,nt
Cc1ccc(/C=C/C(=O)Nc2nccs2)o1,?,?,1.8µM*,11µM*,8.5µM*,2.8µM*
